Drawing on PubChem BioAssay AID651742 (Broad Institute, 2012), this text covers cytotoxicity (signal decrease) for 60 molecules.

SMILES strings stand for the structures. The whole screen tested about 5,600 compounds, of which about 780 (14%) were called active. About 3% were inconclusive and are not listed. These entries were drawn from the full list. Values without a mark were called inactive.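 Rule for the calls: active = mean signal decrease across replicates above about 35% based on untreated-well scatter, with enough replicates individually passing (limit read from the data); inconclusive = no rule stated though some were filed; inactive = the rest.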

This assay is described as follows: cytotoxicity in mouse NIH/3T3 fibroblasts, confirmation, cytotoxicity control for T. cruzi proliferation inhibitor project, cell-based, cherry-pick, single point (AID 651742).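 Note: 0% = median of neutral control wells and 100% = median of positive control wells.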 The settings on record: NIH/3T3 viability, CellTiter-Glo ATP luminescence, 90 h; at 8.35 µM; hits give high values.
`CCC(=O)N1CC[C@@H]2[C@@H](CO)N(C)c3ccc(-c4cccc(OC)c4)cc3[C@@H]21`: the cytotoxicity (signal decrease) was -4.46%. Then `CC(C)CC#Cc1ccc2c(c1)O[C@H](CN(C)C(=O)C1CC1)[C@@H](C)CN([C@@H](C)CO)S2(=O)=O`, with 22.1%. Then `COCC#Cc1ccc([C@@H]2[C@H](CO)N3CCCCN(C(=O)CN(C)C)C[C@@H]23)cc1`, with -18.1%; and `CCS(=O)(=O)N1CCCCN2[C@@H](CO)[C@@H](c3ccc(-c4ccccc4)cc3)[C@@H]2C1`, with 18.2%; and `C[C@@H]1CN([C@@H](C)CO)C(=O)c2cc(C#CC3CCCCC3)cnc2O[C@H]1CN(C)S(=O)(=O)c1ccccc1`, with 17.3%. Then `C[C@H]1CN([C@@H](C)CO)C(=O)c2cc(NC(=O)Nc3ccc4c(c3)OCO4)ccc2O[C@@H]1CN(C)Cc1ccc(Oc2ccccc2)cc1`, with 16%; and `C[C@H]1CCCCO[C@H](CN(C)Cc2ccc(C(F)(F)F)cc2)[C@@H](C)CN([C@@H](C)CO)C(=O)c2cc(NC(=O)C3CCCCC3)ccc2O1`, with -5.99%; and `C[C@@H]1CCCCO[C@H](CN(C)S(=O)(=O)c2cccs2)[C@H](C)CN([C@H](C)CO)C(=O)c2cc(NS(=O)(=O)c3ccc(F)cc3)ccc2O1`, with -5.09%. With `C[C@H]1CCCCO[C@H](CN(C)Cc2ccccc2)[C@@H](C)CN([C@@H](C)CO)C(=O)c2cc(NC(=O)c3ccccc3)ccc2O1`, the cytotoxicity (signal decrease) was -15.3%. Turning to `C[C@@H]1CN([C@@H](C)CO)S(=O)(=O)c2ccc(C#CCN(C)C)cc2O[C@H]1CN(C)C(=O)C1CC1`, the cytotoxicity (signal decrease) is 19.8%. The same measure for `C[C@@H]1CN([C@H](C)CO)C(=O)c2cc(NS(=O)(=O)c3ccc(Cl)cc3)ccc2O[C@@H](C)CCCCO[C@H]1CN(C)Cc1ccccc1`: 1.2%; for `CCCC#Cc1ccc2c(c1)O[C@H](CN(C)C(=O)CC)[C@@H](C)CN([C@H](C)CO)S2(=O)=O`: 17.5%. In the case of `C[C@H](CO)N1C[C@H](C)[C@@H](CN(C)S(=O)(=O)c2ccc(F)cc2)Oc2cc(C3=CCCC3)ccc2S1(=O)=O`, the cytotoxicity (signal decrease) was 50.5% (active). Then `CC(=O)N1[C@H](CNC(=O)C2CC2)[C@@H](c2ccc(-c3cccc(F)c3)cc2)[C@@H]1CO`, with 3.63%; and `C[C@H]1CCCCO[C@@H](CN(C)S(=O)(=O)c2cccs2)[C@@H](C)CN([C@@H](C)CO)C(=O)c2cc(NS(=O)(=O)c3ccc(Cl)cc3)ccc2O1`, with 5.91%. Then `C[C@H](CO)N1C[C@H](C)[C@@H](CN(C)S(=O)(=O)c2ccccc2F)Oc2ncc(C#Cc3ccccc3F)cc2C1=O`, with 48% (active); and `C[C@@H]1CN([C@H](C)CO)S(=O)(=O)c2ccc(C#CC3CCCC3)cc2O[C@@H]1CN(C)C(=O)Cc1ccncc1`, with 4.33%; and `O=C(Nc1ccccc1F)N1CCCCN2[C@H](CO)[C@@H](c3ccc(-c4cccnc4)cc3)[C@H]2C1`, with 5.63%.

For `C[C@@H]1CN([C@H](C)CO)S(=O)(=O)c2ccc(-c3cccc(C#N)c3)cc2O[C@@H]1CN(C)C(=O)Nc1ccccc1F`, the cytotoxicity (signal decrease) was 45.7% (active). Then `C[C@@H]1CN([C@H](C)CO)C(=O)c2cc(C#Cc3ccccn3)cnc2O[C@H]1CN(C)Cc1ccccc1`, with -3.21%; and `COc1ccc(S(=O)(=O)N2CCCCN3[C@H](CO)[C@@H](c4ccc(C#CC(C)C)cc4)[C@H]3C2)cc1`, with 27.6%. The same measure for `CC(C)CC#Cc1ccc2c(c1)O[C@H](CN(C)Cc1cccnc1)[C@H](C)CN([C@@H](C)CO)S2(=O)=O`: 65.8% (active); for `C[C@H](O)C#Cc1ccc([C@H]2[C@H]3CN(S(=O)(=O)Cc4ccccc4)CCCCN3[C@H]2CO)cc1`: 10.3%; for `CCC(=O)N1CCCCN2[C@H](C1)[C@@H](c1ccc(-c3ccc(F)cc3)cc1)[C@@H]2CO`: 15.5%.

For `CN(C)C(=O)c1ccc(-c2ccc([C@@H]3[C@H](CO)N4CCCCN(S(C)(=O)=O)C[C@@H]34)cc2)cc1`, the cytotoxicity (signal decrease) was 5.37%. The same measure for `O=C(Nc1cc(F)ccc1F)N1CCCCN2[C@H](CO)[C@@H](c3ccc(-c4cncnc4)cc3)[C@H]2C1`: 15%; for `COc1ccc(CN(C)C[C@H]2OCCCC[C@H](C)Oc3ccc(NC(=O)Nc4ccc5c(c4)OCO5)cc3C(=O)N([C@H](C)CO)C[C@@H]2C)cc1`: 45.5% (active); for `Cc1noc(C)c1S(=O)(=O)Nc1ccc2c(c1)C(=O)N([C@@H](C)CO)C[C@@H](C)[C@H](CN(C)S(=O)(=O)c1ccc(Cl)cc1)OCCCC[C@H](C)O2`: -13.7%. With `C[C@@H](O)C#Cc1ccc([C@@H]2[C@H](CO)N3CCCCN(S(=O)(=O)c4ccccc4)C[C@@H]23)cc1`, the cytotoxicity (signal decrease) was 1.19%. On to `N#C[C@@H]1[C@H](c2ccc(C#Cc3cccc(F)c3)cc2)[C@@H](CO)N1C(=O)C1CCCC1`, for which the cytotoxicity (signal decrease) was -6.1%. The same measure for `C[C@@H]1CN([C@@H](C)CO)C(=O)c2cc(C#Cc3ccccc3)cnc2O[C@H]1CN(C)C(=O)c1ccccn1`: 15.5%; for `COCC(=O)N1CC[C@@H]2[C@@H](CO)Nc3ccc(-c4cccc(C#N)c4)cc3[C@@H]21`: 2.33%. Then `N#Cc1ccc(-c2ccc3c(c2)[C@@H]2[C@@H](CCN2C(=O)Cc2ccncc2)[C@@H](CO)N3)cc1`, with 8.03%; and `C[C@@H]1CN([C@H](C)CO)C(=O)c2cccc(NC(=O)c3ccc(-c4nccs4)cc3)c2O[C@@H]1CN(C)C(=O)Nc1ccc(C(F)(F)F)cc1`, with 26%; and `C[C@@H]1CN([C@@H](C)CO)C(=O)Cc2cc(NC(=O)C3CCCCC3)ccc2O[C@@H]1CN(C)Cc1ccc(C(=O)Nc2ccccc2N)cc1`, with 37.8% (active). Then `C[C@@H]1CCCCO[C@H](CN(C)C(=O)Nc2ccc(C(F)(F)F)cc2)[C@H](C)CN([C@H](C)CO)C(=O)c2cc(NC(=O)Nc3ccc(C(F)(F)F)cc3)ccc2O1`, with -8.85%. For the molecule `C[C@@H]1CCCCO[C@H](CN(C)Cc2ccccc2)[C@@H](C)CN([C@@H](C)CO)C(=O)c2cc(NC(=O)Nc3ccc(F)cc3)ccc2O1`, the cytotoxicity (signal decrease) was 27.1%. For the molecule `OC[C@@H]1Nc2ccc(-c3cccc(F)c3)cc2[C@H]2[C@@H]1CCN2Cc1ccncc1`, the cytotoxicity (signal decrease) was 9.48%. Turning to `C[C@@H]1CN([C@H](C)CO)C(=O)c2cc(NC(=O)Nc3ccc(F)cc3)ccc2O[C@@H](C)CCCCO[C@H]1CN(C)Cc1ccc(Cl)c(Cl)c1`, the cytotoxicity (signal decrease) was 40.8% (active). Then `Cc1ccc(S(=O)(=O)N(C)C[C@H]2OCCCC[C@H](C)Oc3ccc(NC(=O)Cc4ccccc4)cc3C(=O)N([C@@H](C)CO)C[C@@H]2C)cc1`, with -1.37%; and `O=C(c1ccccn1)N1CC[C@@H]2[C@H]1c1cc(-c3ccccc3)ccc1N[C@@H]2CO`, with 3.39%; and `CC(C)C#Cc1ccc([C@H]2[C@H](CO)N3CCCCN(C(=O)NC(C)C)C[C@@H]23)cc1`, with 13.1%. Then `C[C@H](CO)N1C[C@H](C)[C@@H](CN(C)C(=O)C2CCCCC2)Oc2cc(-c3ccccc3)ccc2S1(=O)=O`, with 26.2%; and `C[C@@H]1CN([C@H](C)CO)S(=O)(=O)c2ccc(C#Cc3ccncc3)cc2O[C@@H]1CN(C)S(=O)(=O)c1ccc(F)cc1`, with 27.1%; and `C[C@H](CO)N1C[C@H](C)[C@H](CN(C)C(=O)C2CCCCC2)Oc2ncc(C#Cc3cccc(F)c3)cc2C1=O`, with 25.3%. As for `Cc1ccc(-c2ccc([C@H]3[C@H](CO)N4CCCCN(Cc5cncnc5)C[C@@H]34)cc2)cc1`, the cytotoxicity (signal decrease) is 20%. The same measure for `C[C@H]1CCCCO[C@@H](CN(C)C(=O)NC2CCCCC2)[C@@H](C)CN([C@@H](C)CO)C(=O)c2cc(NS(=O)(=O)c3ccc(Cl)cc3)ccc2O1`: -16.4%. The same measure for `C[C@H](CO)N1C[C@H](C)[C@H](CN(C)Cc2ccncc2)Oc2cc(-c3ccncc3)ccc2S1(=O)=O`: 19.9%; for `Cc1ccccc1S(=O)(=O)N1CC[C@H]2[C@H](CO)Nc3ccc(-c4cccc(F)c4)cc3[C@H]21`: 52.4% (active); for `C[C@H](CO)N1C[C@H](C)[C@@H](CN(C)S(=O)(=O)c2cccc(F)c2)OCc2ccccc2-c2c(n(C)c3ccccc23)C1=O`: -5.9%. `Cc1ccccc1-c1ccc([C@@H]2[C@H](CO)N3CCCCN(S(=O)(=O)c4ccc(F)cc4)C[C@@H]23)cc1`: the cytotoxicity (signal decrease) is 43.8% (active). With `O=C(CN1CCOCC1)N1CCCCN2[C@@H](CO)[C@H](c3ccc(-c4ccccc4)cc3)[C@@H]2C1`, the cytotoxicity (signal decrease) is 8.85%. Regarding `C[C@@H]1CCCCO[C@H](CN(C)Cc2ccc(C(F)(F)F)cc2)[C@H](C)CN([C@H](C)CO)C(=O)c2cc(NC(=O)Nc3ccc(F)cc3)ccc2O1`, the cytotoxicity (signal decrease) is -14.3%. Then `COc1ccc(S(=O)(=O)N2CCCCN3[C@H](C2)[C@H](c2ccc(C#CCC(C)C)cc2)[C@@H]3CO)cc1`, with 20.8%. Then `O=C(c1ccncc1)N1CCCCN2[C@H](CO)[C@H](c3ccc(-c4ccccc4)cc3)[C@H]2C1`, with 6.21%; and `O=C(C[C@@H]1C[C@@H]2c3cc(NC(=O)c4ccc5c(c4)OCO5)ccc3O[C@@H]2[C@@H](CO)O1)NCc1ccc(Cl)cc1`, with -20.7%; and `COCC(=O)N1[C@H](CO)[C@@H](c2ccc(C#Cc3ccccc3F)cc2)[C@@H]1C#N`, with -6.81%. Regarding `C[C@H](CO)N1C[C@H](C)[C@H](CN(C)C(=O)Nc2ccc3c(c2)OCO3)Oc2ncc(C#Cc3cccc(F)c3)cc2C1=O`, the cytotoxicity (signal decrease) was 66.2% (active). As for `Cc1ccc(S(=O)(=O)Nc2ccc3c(c2)C(=O)N([C@H](C)CO)C[C@H](C)[C@H](CN(C)Cc2ccc(Cl)c(Cl)c2)O3)cc1`, the cytotoxicity (signal decrease) is 17%. The same measure for `COc1ccc(NC(=O)N(C)C[C@@H]2OCCCC[C@@H](C)Oc3ccc(NS(=O)(=O)c4ccc(Cl)cc4)cc3C(=O)N([C@H](C)CO)C[C@H]2C)cc1`: -38.7%.
